Among the data in PubChem BioAssay (Tox21) are Potency and outcome values, retold here.

Test [1] is described as follows: qHTS assay to test for compound auto fluorescence at 535 nm (green) in HEK293 cells (AID 720680). A general note: Quantitative high-throughput screening tests each substance at several concentrations.
Test [2] is described as follows: qHTS assay to test for compound auto fluorescence at 460 nm (blue) in HEK293 cell free culture (AID 720681). The method in brief: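 Test compounds were pinned into cell-free culture medium (DMEM with 10% FBS) and fluorescence was read directly at Ex/Em 405/460 nm. Signals were expressed as fluorescence equivalents of triamterene, with DMSO vehicle as control.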
The nature of test [3]: qHTS assay to test for compound auto fluorescence at 535 nm (green) in HEK293 cell free culture (AID 720682). The method in brief: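 No cells present: wells hold DMEM supplemented with 10% FBS, into which compound or vehicle is pinned. Green emission is then recorded (485 nm excitation, 535 nm emission) and scaled to fluorescein.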
Test [4] in a line: qHTS assay to test for compound auto fluorescence at 590 nm (red) in HEK293 cell free culture (AID 720683). The procedure, abridged: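 Tox21 10K library compounds were pinned into cell-free DMEM with 10% FBS and fluorescence was read at excitation 540 nm. Activity is expressed as Rose Bengal sodium equivalency.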
Test [5] is described as follows: qHTS assay to test for compound auto fluorescence at 590 nm (red) in HepG2 cell free culture (AID 720684). The method in brief: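 Red fluorescence (540 nm excitation, 590 nm emission) was measured after compound transfer into cell-free MEM supplemented with 10% FBS. Values are equivalencies against Rose Bengal sodium.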
The nature of test [6]: qHTS assay to test for compound auto fluorescence at 460 nm (blue) in HepG2 cell free culture (AID 720685). The procedure, abridged:
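Compound (23 nL) or DMSO pinned into cell-free MEM with 10% FBS; blue fluorescence read at 405/460 nm excitation/emission, expressed as auto-fluorescence equivalency to triamterene.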

Test [7] can be described thus: qHTS assay to test for compound auto fluorescence at 535 nm (green) in HepG2 cell free culture (AID 720686).
The nature of test [8]: qHTS assay to test for compound auto fluorescence at 460 nm (blue) in HepG2 cells (AID 720687). The method in brief: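 Cells (2,000/well in MEM with 10% FBS) attached overnight at 37 C, then were exposed to compound or DMSO for 1 hr at 37 C, 5% CO2. Fluorescence read at Ex/Em 405/460 nm, expressed as triamterene-equivalent signal.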
The target of test [9] is Glucocorticoid receptor (Homo sapiens) (UniProt P04150). In words: qHTS assay to identify small molecule agonists of the glucocorticoid receptor (GR) signaling pathway (AID 720691; active = well fitted activation curve with a large enough effect in the signal ratio in the repeat runs, not every such curve was filed as active; the % refers to the signal ratio; note: potency is the fitted concentration of half-maximal effect). The procedure, abridged: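 Reporter read-out: fluorescence intensity following 2 h room-temperature LiveBLAzer B/G FRET substrate loading. Prior step: GR-bla HeLa cells held 4 h, then treated 18 h at 37 C.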
Glucocorticoid receptor (Homo sapiens), sequence (P04150 whole entry, looked up): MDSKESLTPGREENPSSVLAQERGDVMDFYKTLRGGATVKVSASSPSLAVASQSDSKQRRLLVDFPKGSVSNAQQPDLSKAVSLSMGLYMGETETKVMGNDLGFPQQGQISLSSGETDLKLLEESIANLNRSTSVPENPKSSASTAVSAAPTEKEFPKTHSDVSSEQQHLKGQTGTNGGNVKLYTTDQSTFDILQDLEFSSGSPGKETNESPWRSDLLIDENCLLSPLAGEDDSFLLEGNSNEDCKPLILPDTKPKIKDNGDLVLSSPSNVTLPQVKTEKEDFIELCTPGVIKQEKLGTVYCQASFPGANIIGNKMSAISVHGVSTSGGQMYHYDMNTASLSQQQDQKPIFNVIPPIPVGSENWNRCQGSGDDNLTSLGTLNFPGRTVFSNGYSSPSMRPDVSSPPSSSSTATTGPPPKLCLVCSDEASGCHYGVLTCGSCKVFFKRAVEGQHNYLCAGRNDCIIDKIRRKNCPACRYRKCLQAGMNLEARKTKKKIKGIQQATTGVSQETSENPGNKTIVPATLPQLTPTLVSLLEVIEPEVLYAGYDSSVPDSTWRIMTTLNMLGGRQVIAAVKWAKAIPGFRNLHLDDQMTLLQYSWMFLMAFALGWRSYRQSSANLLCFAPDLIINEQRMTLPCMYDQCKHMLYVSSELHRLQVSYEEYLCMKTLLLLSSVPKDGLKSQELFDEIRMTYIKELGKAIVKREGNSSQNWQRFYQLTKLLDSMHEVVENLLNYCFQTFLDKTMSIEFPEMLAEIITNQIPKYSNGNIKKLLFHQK

Test [10] shares this target. Nature of the test: qHTS assay to identify small molecule antagonists of the glucocorticoid receptor (GR) signaling pathway (AID 720692; active = well fitted inhibition curve with a large enough effect in the signal ratio in the repeat runs, not every such curve was filed as active; the % refers to the signal ratio; note: potency is the fitted concentration of half-maximal effect). The procedure, abridged:
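Dexamethasone (5 nM final) stimulated a stably integrated GRE-beta-lactamase reporter in HeLa cells during 18 h co-incubation with compounds; signal was quantified as fluorescence intensity of B/G FRET substrate after 2 h.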

The nature of test [11]: qHTS assay to identify small molecule antagonists of the glucocorticoid receptor (GR) signaling pathway - cell viability counter screen (AID 720693). Note: nearly all actives have a fitted effect of over 55% in size. Note: potency is the fitted concentration of half-maximal effect.
Test [12] is described as follows: qHTS assay for identifying genotoxic compounds that show differential cytotoxicity against isogenic chicken DT40 cell lines with known DNA damage response pathways - wild type cell line (AID 743012). Note: nearly all actives have a fitted effect of over 60% in size. Note: potency is the fitted concentration of half-maximal effect. The method in brief: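 Using parental DT40 (300 cells/well), compounds delivered in DMSO incubate 40 h at 37 C/5% CO2. CellTiter-Glo reagent then stands 30 min at room temperature, and luminescence gives cell viability.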

Test [13] in a line: qHTS assay for identifying genotoxic compounds that show differential cytotoxicity against isogenic chicken DT40 cell lines with known DNA damage response pathways - Rev3 mutant cell line (AID 743014). Note: nearly all actives have a fitted effect of over 55% in size. Note: potency is the fitted concentration of half-maximal effect.
Test [14] can be described thus: qHTS assay to identify small molecule antagonists of the androgen receptor (AR) signaling pathway using the MDA cell line - cell viability counter screen (AID 743041; note: nearly all actives have a fitted effect of over 45% in size). The method in brief:
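MDA-kb2 AR-luc human breast carcinoma cells (MMTV-luciferase, AR/GR responsive) were treated with compounds plus R1881 agonist for 16 h at 37 °C. Viability was read as CellTiter-Fluor fluorescence in the same wells as the reporter assay.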

Test [15] can be described thus: qHTS assay to identify small molecule antagonists of the thyroid receptor (TR) signaling pathway - cell viability counter screen (AID 743064). Note: nearly all actives have a fitted effect of over 50% in size. Note: potency is the fitted concentration of half-maximal effect. The method in brief:
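Rat GH3 pituitary tumor cells stably expressing two TR response elements driving luciferase were plated, rested 4 h, then dosed with library compounds and T3 (1 nM final). After 23.5 h at 37 °C, CellTiter-Fluor was added for 30 min and fluorescence recorded.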

A short description of test [16]: qHTS assay to identify small molecule antagonists of the androgen receptor (AR) signaling pathway - cell viability counter screen (AID 743033; note: nearly all actives have a fitted effect of over 45% in size).
The target in test [17] is Androgen receptor (Homo sapiens) (UniProt P10275). In words: qHTS assay to identify small molecule antagonists of the androgen receptor (AR) signaling pathway (AID 743035; active = well fitted inhibition curve with a large enough effect in the signal ratio in the repeat runs, not every such curve was filed as active; the % refers to the signal ratio). The procedure, abridged: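 Using qHTS, AR-UAS-bla GripTite HEK293 cells received compound, then R1881, and were cultured 16 h at 37C/5% CO2 before a 2 h room-temperature LiveBLAzer B/G FRET substrate step and fluorescence measurement.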
Androgen receptor (Homo sapiens), sequence (P10275 whole entry, looked up): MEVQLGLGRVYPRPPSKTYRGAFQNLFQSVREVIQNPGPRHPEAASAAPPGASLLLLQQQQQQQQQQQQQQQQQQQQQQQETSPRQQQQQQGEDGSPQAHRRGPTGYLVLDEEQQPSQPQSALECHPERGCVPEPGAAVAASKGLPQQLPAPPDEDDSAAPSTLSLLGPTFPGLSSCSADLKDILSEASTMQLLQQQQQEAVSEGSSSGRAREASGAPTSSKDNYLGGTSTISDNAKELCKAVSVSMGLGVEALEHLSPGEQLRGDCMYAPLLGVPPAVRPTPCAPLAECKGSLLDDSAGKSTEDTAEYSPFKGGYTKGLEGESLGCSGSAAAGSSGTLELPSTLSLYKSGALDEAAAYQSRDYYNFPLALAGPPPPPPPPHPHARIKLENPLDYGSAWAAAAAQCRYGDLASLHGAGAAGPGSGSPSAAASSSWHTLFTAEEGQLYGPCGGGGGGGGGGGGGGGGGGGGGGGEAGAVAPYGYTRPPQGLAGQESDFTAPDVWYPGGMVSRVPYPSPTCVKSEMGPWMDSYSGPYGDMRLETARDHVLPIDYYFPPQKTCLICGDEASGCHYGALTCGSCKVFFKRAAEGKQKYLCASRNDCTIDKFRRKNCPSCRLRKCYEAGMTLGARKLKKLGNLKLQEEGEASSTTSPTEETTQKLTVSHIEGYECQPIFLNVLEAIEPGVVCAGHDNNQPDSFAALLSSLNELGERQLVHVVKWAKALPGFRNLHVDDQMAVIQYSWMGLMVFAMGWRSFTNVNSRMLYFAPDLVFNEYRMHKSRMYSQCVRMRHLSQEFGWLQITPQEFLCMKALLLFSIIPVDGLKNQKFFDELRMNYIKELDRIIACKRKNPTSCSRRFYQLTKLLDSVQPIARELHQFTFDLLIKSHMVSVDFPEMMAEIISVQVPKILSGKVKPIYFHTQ

For test [18] the target is unchanged. In words: qHTS assay to identify small molecule agonists of the androgen receptor (AR) signaling pathway (AID 743036; active = well fitted activation curve with a large enough effect in the signal ratio in the repeat runs, with a control signal flat, not every such curve was filed as active; the % refers to the signal ratio). The procedure, abridged: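 Quantitative HTS of the Tox21 10K library in HEK293 cells bearing a stably integrated UAS-controlled beta-lactamase reporter. Compound exposure lasted 16 h at 37C. Reporter activity was detected by FRET substrate fluorescence after 2 h at room temperature.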

Test [19] has the same target. Nature of the test: qHTS assay to identify small molecule antagonists of the androgen receptor (AR) signaling pathway using the MDA cell line (AID 743042; note: nearly all actives have a fitted effect of over 55% in size; note: potency is the fitted concentration of half-maximal effect). The method in brief:
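MDA-kb2 cells (human breast carcinoma, stably carrying an MMTV-luciferase reporter responsive to AR and GR) were plated at 3,000 cells/well and preincubated 5 hr at 37C, then given compound plus R1881 agonist for 16 h. ONE-Glo luminescence was read.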

A short description of test [20]: qHTS assay for identifying genotoxic compounds that show differential cytotoxicity against isogenic chicken DT40 cell lines with known DNA damage response pathways - Rad54/Ku70 mutant cell line (AID 743015). Note: nearly all actives have a fitted effect of over 60% in size. Note: potency is the fitted concentration of half-maximal effect.

Molecules are shown by their SMILES. Values joined by “and” are separate entries in the source; they are usually repeats but may differ in a detail not shown here. Equal entries are not always repeated. Inconclusive results are not listed. More than one record can exist for a structure, and the calls need not agree. Active and inactive are the calls of the source. Unless noted, calls come from the whole dose curve; as a rule, active = well fitted curve in the direction sought with a large enough effect in the repeat runs; inconclusive = weak or mixed curves; inactive = no such curve, though single readings can be large; an effect the other way counts as inactive or inconclusive.

As to `NCCS(=O)(=O)O`, the Potency result in test [1], in [2], in test [3], in [4], in [5] and in test [6] was “inactive” in each case. The Potency result in test [7], in [8], in test [9], in test [10], in [11] and in [12] was “inactive” each time. Moreover, the Potency result in test [13] and in test [14] was “inactive” in each case. Moreover, the Potency entry in test [15] is “inactive and 28.4 µM (active)”.

In the case of `CC[C@]12CCCN3CCc4c(n(c5ccccc45)[C@@](O)(C(=O)OC)C1)[C@@H]32`, the Potency result in test [1], in test [2], in test [3], in test [4], in test [5] and in test [6] was “inactive” throughout. In addition, the Potency entry in test [7], in test [8], in [9], in test [10], in test [12] and in test [13] was “inactive” throughout. The Potency result in test [16], in test [17], in test [19] and in [15] was “inactive” throughout. Also, the compound was classed as inactive in test [18].

In the case of `CC1(C)O[C@@H]2C[C@H]3[C@@H]4C[C@H](F)C5=CC(=O)C=C[C@]5(C)[C@@]4(F)[C@@H](O)C[C@]3(C)[C@]2(C(=O)CO)O1`, the Potency result in test [1], in [2], in [3], in test [4], in test [5] and in [6] was “inactive” throughout. In addition, the Potency entry in test [7], in [8], in test [11], in [12], in [13] and in test [20] was “inactive” each time. Besides, in test [16], the Potency result is “inactive”. Moreover, the Potency in test [9] is 3.8 nM (active) and 1.2 nM (active).

Take `C1CN(SSN2CCOCC2)CCO1`: the Potency result in [1], in test [2], in test [3], in [4], in test [5] and in [6] was “inactive” throughout. The Potency entry in test [7], in test [8], in test [9], in test [11] and in test [14] was “inactive” in each case. The Potency in [12] was 27.3 µM (active); in [13] it was 42.8 µM (active) and 27.3 µM (active); in test [20], 19.3 µM (active); in [15], 67.9 µM (active).

As to `NCCOCCO`, the Potency result in [1], in test [2], in [3], in [4], in test [5] and in [6] was “inactive” throughout. Also, the Potency result in [7], in test [8], in [9], in test [10], in test [11] and in test [12] was “inactive” each time. Besides, the Potency result in test [13] and in test [16] was “inactive” throughout.

On to `O=Cc1ccccc1C=O`, for which the Potency entry in test [1], in test [2], in [3], in test [4], in test [5] and in test [6] was “inactive” each time. The Potency entry in test [7], in [8] and in [16] was “inactive” throughout. Besides, the Potency in test [10] is 6.16 µM (active); in test [11] it was 23.9 µM (active) and 4.36 µM (active); in test [12] it was 7.5 µM (active) and 2.73 µM (active); in [13], 8.41 µM (active) and 2.17 µM (active); in test [19], 8.63 µM (active); in test [15], 10.6 µM (active) and 2.43 µM (active).

Take `Oc1c(Cl)ccc(Cl)c1Cl`: the Potency entry in [1], in [2], in test [3], in test [4], in [5] and in [6] was “inactive” in each case. In addition, the Potency result in test [7], in test [8], in test [9], in [10], in test [11] and in test [12] was “inactive” throughout. For the same compound, the Potency result in test [13], in test [16] and in test [14] was “inactive” throughout.

With `CCC(Cc1c(I)cc(I)c(N)c1I)C(=O)O` (centres undefined), the Potency entry in test [1], in test [2], in test [3], in test [4], in test [5] and in test [6] was “inactive” each time. Also, the Potency entry in [7], in test [8], in [9], in [11], in [12] and in test [13] was “inactive” each time. In addition, the Potency entry in test [14] and in test [15] was “inactive” in each case.
